# Laboratory results from PubChem BioAssay.
# For some of these results: Measured potencies and affinities stand elsewhere. The source made the active and inactive calls.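 The calls were made as follows, unless noted: active = primary screen activator hit with a dose response curve and TRPC4 channel activation at any tested dose; inactive = no activation, no dose response, or not a primary hit.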
# How the values were obtained:
# [1] = tested on: TRPC4 beta (transient receptor potential cation channel C4), mouse; test: TRPC4 cation channel opening, retest – cell-based, Fluo4 calcium, HEK293 TRPC4beta/mu-opioid, duplicates, 10 µM, confirmation (AID 2426;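 active = fluorescence ratio normalized to control raised more than 50% in primary screen plus both repeat runs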); conditions: Fluo4 calcium fluorescence, at 10 µM; stronger effect = higher value
# [2] = tested on: transient receptor potential cation channel C4 beta (TRPC4), mouse; test: TRPC4 cation channel opening, second retest – cell-based, second round, Fluo4, HEK293 TRPC4beta/mu-opioid, 1 µM, confirmation (AID 2461;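 active = primary screen active and over 50% activation in each of two duplicate runs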); conditions: Fluo4 calcium fluorescence, at 1 µM; stronger effect = higher value
# [3] = tested on: TRPC4 (transient receptor potential cation channel C4 beta), mouse; test: potentiation of DAMGO EC20 TRPC4 response – cell-based, second round, Fluo-4, HEK293 TRPC4beta/mu-opioid, 1 µM, confirmation (AID 2554;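 active = primary screen hit whose fluorescence ratio, in both repeats, exceeds the weak agonist control mean by 3 SD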); conditions: DAMGO EC20, Fluo-4 calcium flux, at 1 µM; stronger effect = higher value
# [4] = tested on: TRPC4 beta (transient receptor potential cation channel C4), mouse; test: potentiation of DAMGO EC20 TRPC4 response – cell-based, Fluo-4, HEK293 TRPC4beta/mu-opioid, confirmation (AID 2555;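 active = primary screen hit whose calcium fluorescence ratio, in both repeats, exceeds the weak agonist control mean by 3 SD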); conditions: DAMGO EC20, Fluo-4 calcium flux, at 10 µM; stronger effect = higher value
# [5] = biological target: Short transient receptor potential channel 4 (Mus musculus) (UniProt Q9QUQ5); test: blockers of DAMGO-evoked TRPC4 calcium flux – cell-based, Fluo4, HEK293 TRPC4beta/mu-opioid, confirmation (AID 2636;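 active = calcium signal cut by more than 3 SD below the full-agonist control yet still positive, in both repeats and the earlier primary screen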); conditions: at 10 µM; stronger effect = higher value
# [6] = biological target: Short transient receptor potential channel 4 (Mus musculus) (UniProt Q9QUQ5); test: blockers of DAMGO-evoked TRPC4 calcium flux – cell-based, second round, Fluo4, HEK293 TRPC4beta/mu-opioid, 1 µM, confirmation (AID 2637;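 active = calcium signal ratio cut to more than 3 SD under the fully stimulated control mean yet still positive, in both repeats and the primary screen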); conditions: at 1 µM; stronger effect = higher value
# [7] = biological target: Short transient receptor potential channel 4 (Mus musculus) (UniProt Q9QUQ5); test: calcium entry via TRPC4 opening agents – cell-based, HEK293 TRPC4/mu-opioid, Fluo-4 calcium, dose response (AID 434937)
# [8] = biological target: Short transient receptor potential channel 4 (Mus musculus) (UniProt Q9QUQ5); test: potentiation of DAMGO-evoked TRPC4 calcium signal – cell-based, HEK293 TRPC4/mu-opioid, Fluo-4 calcium, EC20 DAMGO, dose response (AID 434941;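 active = earlier screen potentiator hit that boosts the TRPC4 ion channel at some dose, with a dose response; inactive = no potentiation, no dose response, or not a prior hit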;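 also: calcium entry triggered by an EC20 dose of DAMGO at the co-expressed mu-opioid receptor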)
# [9] = biological target: Short transient receptor potential channel 4 (Mus musculus) (UniProt Q9QUQ5); test: block of DAMGO-driven TRPC4 calcium entry – cell-based, HEK293 TRPC4/mu-opioid, Fluo-4 calcium, dose response (AID 434942;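 active = primary screen inhibitor hit that blocks the TRPC4 channel at some tested dose, yielding a dose curve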)
# [10] = biological target: Short transient receptor potential channel 6 (Mus musculus) (UniProt Q61143); test: TRPC6 blockade by TRPC4 inhibitor hits – cell-based, HEK293, membrane potential dye, duplicate, selectivity assay for TRPC4 inhibitor project, confirmation (AID 434948;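 active = active in primary screen and both duplicates, each dropping signal beyond three positive-control SD with fluorescence still positive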); conditions: HEK293 TRPC6, membrane potential dye fluorescence, at 10 µM, stimulated with maximal-effect acetylcholine; stronger effect = higher value
# [11] = biological target: Short transient receptor potential channel 6 (Mus musculus) (UniProt Q61143); test: TRPC6 opening by TRPC4 activator hits – cell-based, HEK293, membrane potential dye, duplicate, selectivity assay for TRPC4 activator project, confirmation (AID 434950;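 active = membrane potential signal rise above negative control mean plus 3 SD in both duplicates, also active in the earlier TRPC4 screen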); conditions: HEK293 TRPC6, membrane potential fluorescence, at 10 µM; activation: stronger effect = higher value; outcome: activation
# [12] = biological target: Short transient receptor potential channel 6 (Mus musculus) (UniProt Q61143); test: positive modulators of mouse TRPC6 channel – HEK293 cells, membrane potential dye, duplicate, selectivity assay for TRPC4 potentiator project, confirmation (AID 434952;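 active = compound raising the membrane signal above positive-control mean plus 3 SD in both repeats, and a primary screen hit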); conditions: HEK293 TRPC6, membrane potential dye fluorescence, at 10 µM, maximal acetylcholine added after compound; stronger effect = higher value
# [13] = biological target: Short transient receptor potential channel 4 (Mus musculus) (UniProt Q9QUQ5); test: calcium flux activators in TRPC4/5HT1a cells, counter-screen for TRPC4 activator project, cell-based, second counter screen, HEK293 TRPC4/5HT1a, Fluo-4 (AID 434977;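 active = calcium signal rise above buffer-control mean plus 5 SD in both duplicates, and also a hit in the primary screen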); conditions: Fluo-4 calcium flux, at 10 µM; stronger effect = higher value
# [14] = serotonin-gated TRPC4 signal block – cell-based, second counter screen, HEK293 TRPC4/5HT1a, Fluo-4, counter-screen for TRPC4 inhibitor project, confirmation (AID 434978;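 active = primary screen active whose calcium signal fell more than 3 SD beyond the full-serotonin control mean in both duplicate plates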;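 as to outcome: serotonin given first at submaximal then at maximal dose after compound preincubation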); conditions: Fluo-4 calcium flux, at 10 µM, serotonin added to trigger calcium flux; stronger effect = higher value
# [15] = tested on: TRPC4 (mouse), co-expressed with 5HT1a in HEK293; test: enhancement of serotonin-evoked TRPC4 response – cell-based, second counter screen, HEK293 TRPC4/5HT1a, Fluo-4, counter-screen for TRPC4 potentiator project, confirmation (AID 434979;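 active = signal rise over 3 SD above mean of control wells given weak agonist, in both repeats and first screen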); conditions: Fluo-4 calcium flux, at 10 µM, serotonin added at its EC20 dose; stronger effect = higher value
# [16] = nonspecific calcium rise without TRPC4 – cell-based, HEK293 mu-opioid receptor line, counter-screen for TRPC4 activator project, confirmation (AID 449723;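 active = hit in primary screen, with calcium signal over 5 SD above buffer well mean in both duplicates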;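 also: counter screen cells carry the mu-opioid receptor alone and lack TRPC4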); conditions: HEK293 mu-opioid cells, Fluo-4 calcium fluorescence, at 10 µM; stronger effect = higher value
# [17] = nonspecific potentiation of DAMGO calcium response – cell-based, HEK293 mu-opioid receptor line, counter-screen for TRPC4 allosteric potentiator project, confirmation (AID 449724;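 active = calcium signal rise more than 3 SD above the low-dose agonist control mean, in both duplicate plates and the primary screen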); conditions: HEK293 mu-opioid receptor cells, Fluo-4 calcium flux, at 10 µM, compound added before EC20 DAMGO stimulus; stronger effect = higher value
# Short transient receptor potential channel 4 (Mus musculus), sequence (Q9QUQ5 whole entry, looked up): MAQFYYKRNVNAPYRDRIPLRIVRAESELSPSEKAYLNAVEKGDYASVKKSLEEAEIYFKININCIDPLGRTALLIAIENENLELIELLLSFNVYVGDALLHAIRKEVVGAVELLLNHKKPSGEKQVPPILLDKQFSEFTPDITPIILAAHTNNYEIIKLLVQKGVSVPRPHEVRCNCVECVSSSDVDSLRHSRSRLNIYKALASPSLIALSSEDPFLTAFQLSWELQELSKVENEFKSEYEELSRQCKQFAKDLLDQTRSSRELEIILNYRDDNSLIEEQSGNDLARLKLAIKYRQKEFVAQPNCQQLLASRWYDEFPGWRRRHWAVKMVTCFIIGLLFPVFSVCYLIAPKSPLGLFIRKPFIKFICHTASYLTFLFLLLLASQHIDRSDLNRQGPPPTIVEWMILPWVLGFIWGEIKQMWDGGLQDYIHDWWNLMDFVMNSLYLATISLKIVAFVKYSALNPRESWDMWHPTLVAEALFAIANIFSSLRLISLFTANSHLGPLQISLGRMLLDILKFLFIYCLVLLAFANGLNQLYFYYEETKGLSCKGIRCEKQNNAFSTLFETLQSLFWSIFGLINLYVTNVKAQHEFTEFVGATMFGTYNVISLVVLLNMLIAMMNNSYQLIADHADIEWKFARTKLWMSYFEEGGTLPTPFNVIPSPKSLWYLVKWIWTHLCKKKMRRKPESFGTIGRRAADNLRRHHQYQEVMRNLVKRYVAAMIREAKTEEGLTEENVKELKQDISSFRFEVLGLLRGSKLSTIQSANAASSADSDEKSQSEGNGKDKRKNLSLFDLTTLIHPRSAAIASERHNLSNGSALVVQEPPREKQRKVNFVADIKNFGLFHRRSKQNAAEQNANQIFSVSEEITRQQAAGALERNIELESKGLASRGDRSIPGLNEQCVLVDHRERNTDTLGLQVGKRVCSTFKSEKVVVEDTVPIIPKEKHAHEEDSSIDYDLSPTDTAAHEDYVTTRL
# Short transient receptor potential channel 6 (Mus musculus), sequence (Q61143 whole entry, looked up): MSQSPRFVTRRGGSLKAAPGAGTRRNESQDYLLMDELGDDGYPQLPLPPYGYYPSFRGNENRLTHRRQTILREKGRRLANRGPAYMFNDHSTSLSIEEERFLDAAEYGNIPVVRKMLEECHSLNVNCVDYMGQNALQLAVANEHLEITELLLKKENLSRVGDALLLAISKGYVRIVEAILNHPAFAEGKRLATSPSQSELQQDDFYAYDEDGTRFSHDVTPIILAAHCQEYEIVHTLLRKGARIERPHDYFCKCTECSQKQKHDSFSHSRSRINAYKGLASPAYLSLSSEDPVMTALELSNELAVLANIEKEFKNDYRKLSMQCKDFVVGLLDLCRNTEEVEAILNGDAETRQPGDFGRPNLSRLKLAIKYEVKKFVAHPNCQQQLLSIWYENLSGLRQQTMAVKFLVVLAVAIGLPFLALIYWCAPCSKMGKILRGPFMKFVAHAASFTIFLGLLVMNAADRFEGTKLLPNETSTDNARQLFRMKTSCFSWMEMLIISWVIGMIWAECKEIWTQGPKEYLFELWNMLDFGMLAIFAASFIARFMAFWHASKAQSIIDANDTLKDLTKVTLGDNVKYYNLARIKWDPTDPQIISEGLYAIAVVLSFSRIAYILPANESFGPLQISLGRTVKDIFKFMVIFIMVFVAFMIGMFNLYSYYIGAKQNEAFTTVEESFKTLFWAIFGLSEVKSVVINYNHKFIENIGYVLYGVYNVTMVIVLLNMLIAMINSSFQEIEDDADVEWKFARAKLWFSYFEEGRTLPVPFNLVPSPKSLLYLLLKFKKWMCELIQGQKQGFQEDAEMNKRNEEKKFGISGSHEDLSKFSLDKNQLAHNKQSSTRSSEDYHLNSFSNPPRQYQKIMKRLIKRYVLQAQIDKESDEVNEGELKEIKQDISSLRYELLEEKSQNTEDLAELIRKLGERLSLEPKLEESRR
smiles,measurement,setting,value
CCCc1ccc(OCc2ccc(C(=O)N3CCCC3)o2)cc1,outcome,[1],inactive
same,outcome,[2],inactive
same,outcome,[3],inactive
same,potentiation,[4],23% (active)
same,outcome,[5],inactive
same,outcome,[6],inactive
same,outcome,[7],inactive
same,outcome,[8],inactive
same,outcome,[9],inactive
same,outcome,[10],inactive
same,outcome,[11],inactive
same,outcome,[12],inactive
same,outcome,[13],inactive
same,outcome,[14],inactive
same,potentiation,[15],31.2% (active)
same,outcome,[16],inactive
same,outcome,[17],inactive
CCOCCCNCc1ccc(OCc2ccccc2Cl)cc1,outcome,[1],inactive
same,outcome,[2],inactive
same,outcome,[3],inactive
same,outcome,[4],inactive
same,outcome,[5],inactive
same,outcome,[6],inactive
same,outcome,[7],inactive
same,outcome,[8],inactive
same,outcome,[9],inactive
same,outcome,[10],inactive
same,outcome,[11],inactive
same,outcome,[12],inactive
same,outcome,[13],inactive
same,outcome,[14],inactive
same,outcome,[15],inactive
same,outcome,[16],inactive
same,outcome,[17],inactive
COc1ccc2c(c1)c1ncn(CCN3CCCC3)c(=O)c1n2C,outcome,[1],inactive
same,outcome,[2],inactive
same,potentiation,[3],13% (active)
same,outcome,[4],inactive
same,outcome,[5],inactive
same,outcome,[6],inactive
same,outcome,[7],inactive
same,outcome,[8],inactive
same,outcome,[9],inactive
same,outcome,[10],inactive
same,outcome,[11],inactive
same,outcome,[12],inactive
same,outcome,[13],inactive
same,outcome,[14],inactive
same,potentiation,[15],12.8% (active)
same,outcome,[16],inactive
same,outcome,[17],inactive
OC(c1ccccc1)(c1ccccc1)C1CCN(C(=S)NC2CCCC2)CC1,outcome,[1],inactive
same,outcome,[2],inactive
same,outcome,[3],inactive
same,outcome,[4],inactive
same,outcome,[5],inactive
same,outcome,[6],inactive
same,outcome,[7],inactive
same,outcome,[8],inactive
same,outcome,[9],inactive
same,outcome,[10],inactive
same,outcome,[11],inactive
same,outcome,[12],inactive
same,outcome,[13],inactive
same,outcome,[14],inactive
same,outcome,[15],inactive
same,outcome,[16],inactive
same,outcome,[17],inactive
Cc1ccc(Cl)cc1N1CCN(Cc2nc3ccsc3c(=O)[nH]2)CC1,outcome,[1],inactive
same,outcome,[2],inactive
same,outcome,[3],inactive
same,potentiation,[4],25% (active)
same,outcome,[5],inactive
same,outcome,[6],inactive
same,outcome,[7],inactive
same,outcome,[8],inactive
same,outcome,[9],inactive
same,outcome,[10],inactive
same,outcome,[11],inactive
same,outcome,[12],inactive
same,outcome,[13],inactive
same,outcome,[14],inactive
same,outcome,[15],inactive
same,outcome,[16],inactive
same,outcome,[17],inactive
CCCCN(C)CCNC(=S)Nc1ccc2nc(N3CCN(CC)CC3)cc(C)c2c1,outcome,[1],inactive
same,outcome,[2],inactive
same,potentiation,[3],11% (active)
same,outcome,[4],inactive
same,outcome,[5],inactive
same,outcome,[6],inactive
same,outcome,[7],inactive
same,outcome,[8],inactive
same,outcome,[9],inactive
same,outcome,[10],inactive
same,outcome,[11],inactive
same,outcome,[12],inactive
same,outcome,[13],inactive
same,outcome,[14],inactive
same,potentiation,[15],18% (active)
same,outcome,[16],inactive
same,outcome,[17],inactive
C/C(=N/Nc1ccnc2cc(Cl)ccc12)c1ccc(N)cc1,outcome,[1],inactive
same,outcome,[2],inactive
same,outcome,[3],inactive
same,outcome,[4],inactive
same,outcome,[5],inactive
same,outcome,[6],inactive
same,outcome,[7],inactive
same,outcome,[8],inactive
same,outcome,[9],inactive
same,outcome,[10],inactive
same,outcome,[11],inactive
same,outcome,[12],inactive
same,outcome,[13],inactive
same,outcome,[14],inactive
same,outcome,[15],inactive
same,outcome,[16],inactive
same,outcome,[17],inactive
CCCCN(C(=O)c1cccc2c(=O)c(C)c(-c3ccccc3)oc12)c1ccccc1,outcome,[1],inactive
same,outcome,[2],inactive
same,outcome,[3],inactive
same,potentiation,[4],15% (active)
same,outcome,[5],inactive
same,outcome,[6],inactive
same,outcome,[7],inactive
same,outcome,[8],inactive
same,outcome,[9],inactive
same,outcome,[10],inactive
same,outcome,[11],inactive
same,outcome,[12],inactive
same,outcome,[13],inactive
same,outcome,[14],inactive
same,potentiation,[15],12.4% (active)
same,outcome,[16],inactive
same,outcome,[17],inactive
CCCN1CCN(C(=S)NCc2ccc(Cl)cc2)CC1,outcome,[1],inactive
same,outcome,[2],inactive
same,outcome,[3],inactive
same,potentiation,[4],8% (active)
same,outcome,[5],inactive
same,outcome,[6],inactive
same,outcome,[7],inactive
same,outcome,[8],inactive
same,outcome,[9],inactive
same,outcome,[10],inactive
same,outcome,[11],inactive
same,outcome,[12],inactive
same,outcome,[13],inactive
same,outcome,[14],inactive
same,potentiation,[15],19.3% (active)
same,outcome,[16],inactive
same,outcome,[17],inactive
COC(=O)CC(NC(=S)NC(=O)c1ccccc1)c1ccc(Br)cc1 (centres undefined),outcome,[1],inactive
same,outcome,[2],inactive
same,outcome,[3],inactive
same,potentiation,[4],35% (active)
same,outcome,[5],inactive
same,outcome,[6],inactive
same,outcome,[7],inactive
same,outcome,[8],inactive
same,outcome,[9],inactive
same,outcome,[10],inactive
same,outcome,[11],inactive
same,outcome,[12],inactive
same,outcome,[13],inactive
same,outcome,[14],inactive
same,potentiation,[15],12.5% (active)
same,outcome,[16],inactive
same,outcome,[17],inactive
C(=N\N(Cc1ccccc1)c1ccccc1)/c1cccnc1,outcome,[1],inactive
same,outcome,[2],inactive
same,outcome,[3],inactive
same,outcome,[4],inactive
same,inhibition,[5],63% (active)
same,outcome,[6],inactive
same,outcome,[7],inactive
same,outcome,[8],inactive
same,outcome,[9],inactive
same,outcome,[10],inactive
same,outcome,[11],inactive
same,outcome,[12],inactive
same,outcome,[13],inactive
same,inhibition,[14],40.3% (active)
same,outcome,[15],inactive
same,outcome,[16],inactive
same,outcome,[17],inactive
COc1ccc(CC2(CO)CCN(C/C=C/c3ccccc3OC)CC2)cc1,outcome,[1],inactive
same,outcome,[2],inactive
same,outcome,[3],inactive
same,outcome,[4],inactive
same,inhibition,[5],79% (active)
same,outcome,[6],inactive
same,outcome,[7],inactive
same,outcome,[8],inactive
same,outcome,[9],inactive
same,outcome,[10],inactive
same,outcome,[11],inactive
same,outcome,[12],inactive
same,outcome,[13],inactive
same,inhibition,[14],33.5% (active)
same,outcome,[15],inactive
same,outcome,[16],inactive
same,outcome,[17],inactive
Oc1c(Br)cc(Br)c(/C=N/n2c(-c3ccccc3)n[nH]c2=S)c1Br,outcome,[1],inactive
same,outcome,[2],inactive
same,outcome,[3],inactive
same,potentiation,[4],18% (active)
same,outcome,[5],inactive
same,outcome,[6],inactive
same,outcome,[7],inactive
same,outcome,[8],inactive
same,outcome,[9],inactive
same,outcome,[10],inactive
same,outcome,[11],inactive
same,outcome,[12],inactive
same,outcome,[13],inactive
same,outcome,[14],inactive
same,outcome,[15],inactive
same,outcome,[16],inactive
same,outcome,[17],inactive
CCN(CC)CCSc1nnc2c3ccccc3n(Cc3ccccc3)c2n1,outcome,[1],inactive
same,outcome,[2],inactive
same,outcome,[3],inactive
same,outcome,[4],inactive
same,outcome,[5],inactive
same,outcome,[6],inactive
same,outcome,[7],inactive
same,outcome,[8],inactive
same,outcome,[9],inactive
same,outcome,[10],inactive
same,outcome,[11],inactive
same,outcome,[12],inactive
same,outcome,[13],inactive
same,outcome,[14],inactive
same,outcome,[15],inactive
same,outcome,[16],inactive
same,outcome,[17],inactive
O=C(O)c1nn(CC(=O)N2CCN(c3ncc(C(F)(F)F)cc3Cl)CC2)c(=O)c2ccccc12,outcome,[1],inactive
same,outcome,[2],inactive
same,outcome,[3],inactive
same,outcome,[4],inactive
same,outcome,[5],inactive
same,outcome,[6],inactive
same,outcome,[7],inactive
same,outcome,[8],inactive
same,outcome,[9],inactive
same,outcome,[10],inactive
same,outcome,[11],inactive
same,outcome,[12],inactive
same,outcome,[13],inactive
same,outcome,[14],inactive
same,outcome,[15],inactive
same,outcome,[16],inactive
same,outcome,[17],inactive
CCOC(=O)C1CCCN(C(=O)CCCn2nnnc2CN2CCOCC2)C1 (centres undefined),outcome,[1],inactive
same,outcome,[2],inactive
same,outcome,[3],inactive
same,outcome,[4],inactive
same,outcome,[5],inactive
same,outcome,[6],inactive
same,outcome,[7],inactive
same,outcome,[8],inactive
same,outcome,[9],inactive
same,outcome,[10],inactive
same,outcome,[11],inactive
same,outcome,[12],inactive
same,outcome,[13],inactive
same,outcome,[14],inactive
same,potentiation,[15],13.4% (active)
same,outcome,[16],inactive
same,outcome,[17],inactive
Cc1ccc(-c2cn(-c3ccccc3)c(SCC(N)=O)n2)cc1C,outcome,[1],inactive
same,outcome,[2],inactive
same,potentiation,[3],29% (active)
same,outcome,[4],inactive
same,outcome,[5],inactive
same,outcome,[6],inactive
same,outcome,[7],inactive
same,outcome,[8],inactive
same,outcome,[9],inactive
same,outcome,[10],inactive
same,outcome,[11],inactive
same,outcome,[12],inactive
same,outcome,[13],inactive
same,outcome,[14],inactive
same,potentiation,[15],25.4% (active)
same,outcome,[16],inactive
same,activation,[17],741% (active)
